Screen size: about 300,000 compounds; about 5,200 (1.7%) were called active. What follows is part of a selection rich in actives, with near analogues and random picks from the rest. A number with no mark means an inactive call.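 Rule for the calls: active = mean replicate activation of at least 50% with a set share of replicates each reaching 50%; inconclusive = only one of those two conditions met; inactive = mean below 50% and too few replicates reaching it.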

The nature of this assay: HSF-1 response element luciferase induction – NIH3T3-HGL cells, MG132 stress, luminescence, single point, primary screen (AID 504408).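 Note: 0% = median of the neutral control wells and 100% = twice that signal.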 The settings on record: NIH3T3-HGL HSF-1 luciferase reporter, MG132, 8 h; at 9 µM; hits give high values; 100% = twice DMSO control signal.
As for `Cc1nc(-c2ccc(Cl)cc2)sc1C(=O)CBr`, the activation was 75.1% (active).

For `COc1ccc(S(=O)(=O)N2CCOC23CCN(S(=O)(=O)c2ccc([N+](=O)[O-])cc2)CC3)cc1`, the activation was 0.627%. Next, `COc1cc(/C=N/O)ccc1OCc1ccc([N+](=O)[O-])cc1`: 118% (active); `CN(C)CCCNC(=O)/C=C/c1ccc(OCc2c(F)cccc2Cl)cc1`: -16.4%. As for `Cc1ccc(-c2cc(C(=O)N/N=C/C=C/c3ccco3)c3ccccc3n2)cc1C`, the figure is -41.2%; as for `CCOC(=O)c1sc(C)c2c1NC(C)(c1cccc3ccccc13)NC2=O` (stereo not given), 97.8% (active). Next, `CCOc1ccc(NC(=O)CSc2nc3ccccc3c(=O)n2Cc2cccs2)cc1`: -10.7%; `CCn1c(COc2ccc(OC)cc2)nnc1SCC(=O)Nc1cc(OC)ccc1OC`: 19.9%. As to `COc1ccccc1CCC(=O)OCC(=O)N1CCN(S(=O)(=O)c2ccc(C)cc2C)CC1`, the activation was 25.7%. For the molecule `CCOC(=O)c1c(-c2ccc(C)cc2)csc1/N=C(\C)C1=C(O)c2ccccc2C1=O`, the activation was 9.57%.

Turning to `C(=N\Nc1ccc2ccccc2n1)/c1ccc2c(c1)OCO2`, the activation is -41.8%.

For `Cc1nc(-c2ccccc2)sc1C(=O)/C=C/N(C)C`, the activation was -1.43%. Next, `Cc1cc(=O)oc2cc(NC(=O)C(C)Oc3ccccc3)ccc12` (stereo not given): -3.4%; `CCOc1ccc(/C=C/C(=O)N(CC)CC(=O)NCc2cccs2)cc1OC`: -14%. Next, `O=C(Nc1ccc2c(c1)CCC2)c1ccc(Br)s1`: 71% (active); `COC(=O)c1c(NC(=O)CN(c2ccc(C)c(C)c2)S(C)(=O)=O)sc2c1CCCC2`: 31.3%. As to `Cc1cc2nc3n(c2cc1C)CC1CC(C(=O)NCCC(C)C)N(C)C31` (stereo not given), the activation is 11.4%. Regarding `COc1ccc(NC(=O)CN(C)C(=O)/C=C/c2cn(Cc3ccccc3)nc2-c2cccnc2)cc1`, the activation was 1.78%. Next, `CC(=NCc1ccco1)C1=C(O)c2ccccc2C1=O`: 106% (active); `COc1cccc2sc(Nc3nc(C)c(C(C)=O)s3)nc12`: -3.69%; `CC(NC(=O)c1cc(-c2ccccc2)on1)c1ccccc1` (stereo not given): 25.2%.

Consider `O=C(Nc1ccc(Cl)cn1)Nc1cccs1`, for which the activation is 69.7% (active).

`COc1ccccc1/C=N/Nc1nc(C)c(C(C)=O)s1`: the activation was 55.9% (active). Regarding `Cc1ccc2nc(N3CCN(C(=O)c4ccco4)CC3)sc2c1`, the activation is 12.9%. Turning to `Cc1cccc(C)c1OCC(=O)NC(Cc1c[nH]c2ccccc12)C(=O)O` (stereo not given), the activation was 0.58%.

Turning to `O=C(O)CN1CCN(C(c2ccccc2)c2ccccc2)CC1`, the activation is -26.6%.

In the case of `O=C(NCC(c1ccco1)N1CCc2ccccc2C1)c1ccccc1Cl` (stereo not given), the activation was 6.39%.

For the molecule `Cc1ccc(-c2cc(=O)[nH]c(NCc3ccccc3)n2)cc1`, the activation was 11.6%. As for `CC(=O)Nc1ccc(NC(=O)CSC2=NS(=O)(=O)c3ccccc3N2)cc1`, the figure is -10.3%. Next, `COc1cccc(N2CC(C(=O)NCc3n[nH]c(=O)c4ccccc34)CC2=O)c1` (stereo not given): 8.81%; `Nc1nonc1-n1nnc(C(=O)N/N=C/c2ccccc2O)c1CN1CCCC1`: 12.4%. Consider `COc1ccc(N2CCN(C(=O)COC(=O)c3cccc(S(=O)(=O)Nc4ccccc4OC)c3)CC2)cc1`, for which the activation is 5.51%. `Cc1ccccc1Nc1nc(N)nc(CSc2nnc3ccccn23)n1`: the activation is -3.03%. Take `COc1ccc(CCc2nc(-c3cccs3)no2)cc1`: the activation was 65% (active). With `O=C(CSc1nc2nccnc2c(=O)n1Cc1cccs1)Nc1ccccc1F`, the activation is 77.1% (active). Next, `CNC(=O)c1ccc(NC(=O)c2cccc(C(F)(F)F)c2)cc1`: 9.95%; `O=C(CCN1C(=O)c2ccccc2C1=O)Nc1cccc(F)c1`: -4.05%; `COc1ccc2sc(N(CCCN(C)C)C(=O)c3ccc(S(=O)(=O)N(C)C4CCCCC4)cc3)nc2c1`: -14.5%. With `C=CCOc1ccc(/C=C2/C(=O)ON=C2C)cc1OCC`, the activation was -6.38%.

With `CN(CC(=O)Nc1cccc(F)c1)C(=O)C1=COCCO1`, the activation is 3.81%. Next, `C1=C(CCNc2ncnc3c2cnn3-c2ccccc2)CCCC1`: 61.4% (active); `Cc1ccc(O)c(CNc2nc3ccccc3n2C)c1`: 6.25%; `O=C(CSc1nnc2scc(-c3ccc(F)cc3)n12)NCc1ccco1`: -1.83%. Next, `O=C(CSc1n[nH]c(-c2cccs2)n1)N1CCCCC1`: -14%; `COc1ccc2oc(C(=O)NCc3ccco3)c(C)c2c1`: 6.69%.

Turning to `O=C(NC1CCCCC1)c1cc(C2CC2)on1`, the activation is 24.7%. Next, `COc1ccc(C2=NN(C(=O)CSc3nc(=O)n4ccc(C)cc4n3)C(c3ccc(C)cc3)C2)cc1` (stereo not given): 9.37%; `O=C(NNC(=O)c1cc2c(s1)CCCC2)c1ccccc1`: 5.42%; `CCOC(=O)C1=C(c2ccccc2)NC(=S)NC1c1ccc(Cl)cc1` (stereo not given): 63.5% (active). Next, `CCN(CC)CCn1c2c(c(SCC(=O)Nc3ccc(C(C)C)cc3)nc1=O)CCC2`: 8.29%; `O=C(/C=C/c1ccc(Cl)cc1)Nc1ccc(Br)cn1`: 6.81%. Regarding `Cc1ccc(NC(=O)CN2C(=O)NC(C)(c3ccc(Cl)cc3)C2=O)c(Br)c1` (stereo not given), the activation is 78.5% (active). As for `Cc1ccc(NC(=O)c2cc3ccccc3o2)cc1`, the figure is 51.6% (active). Next, `CSc1ccc(/C=N/NC(=O)c2cccc(Cl)c2)cc1`: 80.3% (active); `Cc1cc(Br)ccc1NC(=O)CN(C)C(=O)CN1C(=O)NC2(CCCC2)C1=O`: 6.32%; `CCOc1ccc(CC(=O)NCCS(=O)(=O)N2CCN(c3ccccc3)CC2)cc1`: 3.03%.

`COc1ccc(CNC(=O)C2CCCC2)cc1`: the activation was -6.99%. For `COc1ccc(O[C@H]2C=C[C@@H](c3ccccc3)O[C@@H]2CO/N=C/C[C@@H]2C=C[C@H](OC(C)=O)[C@@H](COC(C)=O)O2)cc1`, the activation is -4.12%.

Take `CCC(C)N(C(=O)CSc1ncnc2c1cnn2-c1ccccc1)C1CCS(=O)(=O)C1` (stereo not given): the activation is -5.54%.

Take `Cc1ccc(NNC(=O)c2c(F)cccc2Cl)cc1Cl`: the activation is 0.438%.
